Experiment [1] is described as follows: Nuclear factor erythroid 2-related factor 2/antioxidant responsive element (Nrf2/ARE) small molecule agonists: qHTS cell viability counter screen in human keratinocytes (AID 1919968; active = well fitted curve in the direction sought with a large enough effect in the repeat runs; an effect the other way counts as inactive or inconclusive; note: nearly all actives have a fitted effect of over 55% in size; note: potency is the fitted concentration of half-maximal effect). An outline of the steps:
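Stably transfected HaCaT (KeratinoSens), 1,500/well. Test agents in DMSO were applied for 23 h, 37 C/5% CO2. CellTiter-Fluor was incubated 1 h before the fluorescence read.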
On the technique in general: qHTS replaces the single test concentration by a dilution series.

The nature of experiment [2]: Nuclear factor erythroid 2-related factor 2/antioxidant responsive element (Nrf2/ARE) small molecule agonists: luciferase reporter gene qHTS assay in human keratinocytes (AID 1919969). Note: nearly all actives have a fitted effect of over 35% in size. Note: potency is the fitted concentration of half-maximal effect.
Experiment [3] has as its target Gonadotropin-releasing hormone receptor (Homo sapiens) (UniProt P30968). In words: Human gonadotropin-releasing hormone receptor (GnRHR) small molecule agonists, calcium flux assay in GnRHR-HEK293 cells (AID 1920063). Note: nearly all actives have a fitted effect of over 35% in size. An outline of the steps:
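Stable human GnRHR HEK293 line. 18 h plating, then calcium dye for 1 h at 37 C. Agonist-mode compound addition from DMSO stocks; fluorescence monitored 3 min.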
A general note: Calcium flux is commonly read through the fluorescence of an indicator in the cells.

For experiment [4], the target named is KiSS-1 receptor (Homo sapiens) (UniProt Q969F8). As to the kind of experiment: Human kisspeptin (KISS1R) small molecule agonists, calcium flux assay in KISS1R-HEK293 cells (AID 1920064; active = well fitted curve in the direction sought with a large enough effect in the repeat runs; an effect the other way counts as inactive or inconclusive). In a few lines: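 After overnight (18 h) culture at 37 C/5% CO2, human KISS1R-HEK293 cells received calcium dye for 1 h, then test compound; emission at 540 nm (excitation 480 nm) was tracked for 3 min.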
KiSS-1 receptor (Homo sapiens), sequence (Q969F8 whole entry, looked up): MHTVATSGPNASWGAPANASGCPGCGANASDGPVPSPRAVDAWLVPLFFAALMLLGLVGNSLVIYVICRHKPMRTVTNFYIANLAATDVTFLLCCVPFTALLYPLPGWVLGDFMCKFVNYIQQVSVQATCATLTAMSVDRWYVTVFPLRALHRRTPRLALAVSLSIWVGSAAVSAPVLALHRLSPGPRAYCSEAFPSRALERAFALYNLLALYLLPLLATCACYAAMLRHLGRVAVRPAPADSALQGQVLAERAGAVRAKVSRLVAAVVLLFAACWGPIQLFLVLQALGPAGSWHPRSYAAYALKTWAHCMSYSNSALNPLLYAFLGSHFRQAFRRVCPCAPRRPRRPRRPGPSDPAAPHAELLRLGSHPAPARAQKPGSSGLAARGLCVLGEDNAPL

A short description of experiment [5]: G protein-coupled receptor (GPCR) small molecule agonists, calcium flux assay: HEK293 wild type cell line counter screen (AID 1920065). In a few lines: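 Following 18 h incubation at 37 C/5% CO2, plates got calcium dye for 1 h; compounds, ATP or DMSO were then pinned in and fluorescence followed kinetically (480/540 nm).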
Experiment [6] can be described thus: p53 small molecule agonists, cell-based qHTS assay with human liver microsomes (AID 1963577). An outline of the steps: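 p53RE-bla cells, 4,000/well, compound added after 5 h, with human liver microsomes 0.5 mg/mL and NADPH 0.5 mg/mL final; 16 h at 37 C, then LiveBLAzer 2 h RT, fluorescence.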
Experiment [7] can be described thus: p53 small molecule agonists, cell-based qHTS assay with rat liver microsomes (AID 1963578). An outline of the steps: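 p53RE-bla cells, 4,000/well, pre-incubated 5 h, then given compounds plus rat liver microsomes (0.5 mg/mL final) and NADPH (0.5 mg/mL final). Incubation 16 h at 37 C; beta-lactamase reporter read by LiveBLAzer fluorescence after 2 h at room temperature.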

Experiment [8] is described as follows: p53 small molecule agonists, cell-based qHTS assay with human liver microsomes: qHTS cell viability counter screen (AID 1963579). Note: nearly all actives have a fitted effect of over 45% in size. An outline of the steps: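 p53RE-bla cells, 4,000/well, dosed 5 hours after plating, with human liver microsomes (0.5 mg/mL final) plus NADPH (0.5 mg/mL final), 16 hours at 37 C. Viability read as CellTiter-Glo luminescence after 30 min at room temperature.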

The nature of experiment [9]: p53 small molecule agonists, cell-based qHTS assay with rat liver microsomes: qHTS cell viability counter screen (AID 1963580). Note: nearly all actives have a fitted effect of over 45% in size. In a few lines: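 Cytotoxicity counter screen: intracellular ATP measured by CellTiter-Glo luminescence in the same wells as the beta-lactamase reporter read, on HCT-116 p53RE-bla cells exposed 16 h at 37 C to compounds with rat liver microsomes and NADPH, each 0.5 mg/mL final.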

A short description of experiment [10]: p53 small molecule agonists, cell-based qHTS assay: qHTS cell viability counter screen (AID 1963581). Note: nearly all actives have a fitted effect of over 45% in size. An outline of the steps:
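qHTS counter screen: 16 h compound exposure at 37 C of p53RE-bla HCT-116 cells (4,000 per well, seeded 5 h prior), cell viability by ATP luminescence.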

A short description of experiment [11]: p53 small molecule agonists, cell-based qHTS assay (AID 1963582; active = well fitted activation curve with a large enough effect in the signal ratio in the repeat runs, not every such curve was filed as active; the % refers to the signal ratio). An outline of the steps:
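Measured: fluorescence from cleaved LiveBLAzer substrate. System: p53RE-bla cells, 16 h compound treatment at 37 C, 2 h substrate step at room temperature.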

Experiment [12] has as its target 5-hydroxytryptamine receptor 2A (Homo sapiens) (UniProt P28223). As to the kind of experiment: 5-hydroxytryptamine receptor 2A (HTR2A) small molecule agonists, cell-based qHTS assay (AID 1963587). Note: nearly all actives have a fitted effect of over 30% in size. An outline of the steps:
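CHO cells stably expressing human HTR2A, plated 18 h, loaded with calcium dye 1 h at 37 C. Agonist mode: compounds added and intracellular calcium fluorescence recorded kinetically for 2 min at 1 sec intervals.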

The target in experiment [13] is Muscarinic acetylcholine receptor M1 (Homo sapiens) (UniProt P11229). In words: Cholinergic receptor muscarinic 1 (CHRM1) small molecule antagonists, cell-based qHTS assay (AID 1963588). Note: nearly all actives have a fitted effect of over 40% in size. An outline of the steps:
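Compounds were tested at 15 concentrations in three independent runs. Dye-loaded CHRM1-CHO cells were exposed 5 min at room temperature before stimulation by acetylcholine added at 50nM. Intracellular calcium was read kinetically on FDSS for 3 min.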

The target is the same in experiment [14]. As to the kind of experiment: Cholinergic receptor muscarinic 1 (CHRM1) small molecule agonists, cell-based qHTS assay (AID 1963589). Note: nearly all actives have a fitted effect of over 35% in size. An outline of the steps: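 Kinetic fluorescence (1 s intervals) of calcium-sensitive dye in human M1 CHO cells after compound addition; cells pre-incubated 18 h at 37 C/5% CO2 and dye-loaded 1 h.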
The target of experiment [15] is Beta-2 adrenergic receptor (Homo sapiens) (UniProt P07550). As to the kind of experiment: Adrenergic beta2 receptor (ADRB2) small molecule antagonists, cell-based qHTS assay (AID 1963592). Note: series mostly up to about 92 µM; nearly all actives have a fitted effect of over 50% in size. In a few lines: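 Assay format: CHO-ADRB2 cells, 18-20hr seeding at 37C/5% CO2, then compound plus 1nM isoproterenol agonist mix for 0.5hr RT. Homogeneous time-resolved fluorescence cAMP detection after 1hr, expressed as 665/615 nm ratio.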
Beta-2 adrenergic receptor (Homo sapiens), sequence (P07550 whole entry, looked up): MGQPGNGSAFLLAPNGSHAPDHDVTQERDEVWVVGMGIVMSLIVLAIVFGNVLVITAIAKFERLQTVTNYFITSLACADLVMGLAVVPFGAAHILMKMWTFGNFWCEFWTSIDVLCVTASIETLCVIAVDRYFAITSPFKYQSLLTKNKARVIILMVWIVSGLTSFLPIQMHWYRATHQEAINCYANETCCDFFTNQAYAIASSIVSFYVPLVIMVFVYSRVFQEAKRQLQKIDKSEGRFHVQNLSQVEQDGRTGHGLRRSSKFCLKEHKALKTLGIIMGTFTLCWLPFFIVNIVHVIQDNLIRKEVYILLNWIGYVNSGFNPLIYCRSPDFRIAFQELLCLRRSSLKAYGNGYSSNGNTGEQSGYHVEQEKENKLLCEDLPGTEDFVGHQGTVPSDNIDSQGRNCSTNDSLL

For experiment [16], the target named is D(2) dopamine receptor (Homo sapiens) (UniProt P14416). As to the kind of experiment: Dopamine D2 receptor (DRD2) small molecule agonists, cell-based qHTS assay (AID 1963594). Note: nearly all actives have a fitted effect of over 35% in size. An outline of the steps: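 HEK293 cells stably expressing human DRD2, pre-treated with PDE inhibitor Ro20-1724 (0.1 mM final) and compound 10 min at room temperature, then stimulated with NKH477 (200nM […]) for 30 min. cAMP read by HTRF (665/620 nm).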
D(2) dopamine receptor (Homo sapiens), sequence (P14416 whole entry, looked up): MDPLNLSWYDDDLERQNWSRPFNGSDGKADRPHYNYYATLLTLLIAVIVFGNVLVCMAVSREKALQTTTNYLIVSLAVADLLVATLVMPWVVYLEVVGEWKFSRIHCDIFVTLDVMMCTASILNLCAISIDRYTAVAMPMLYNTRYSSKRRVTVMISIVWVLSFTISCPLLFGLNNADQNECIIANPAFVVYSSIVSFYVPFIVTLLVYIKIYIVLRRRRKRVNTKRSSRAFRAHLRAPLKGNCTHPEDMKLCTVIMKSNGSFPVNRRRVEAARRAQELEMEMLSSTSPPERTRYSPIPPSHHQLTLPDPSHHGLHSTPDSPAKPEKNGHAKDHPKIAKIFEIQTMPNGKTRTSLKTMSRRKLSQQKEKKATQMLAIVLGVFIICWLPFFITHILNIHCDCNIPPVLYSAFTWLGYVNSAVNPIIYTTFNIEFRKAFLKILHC

For experiment [17] the target is unchanged. As to the kind of experiment: Dopamine D2 receptor (DRD2) small molecule antagonists, cell-based qHTS assay (AID 1963595; active = well fitted inhibition curve with a large enough effect in the signal ratio in the repeat runs, with a control signal flat; the % refers to the signal ratio). An outline of the steps:
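Cells were plated and grown for 24 h at 37 °C. Ro20-1724 (0.1 mM final) went in first, then compound for 10 min. NKH477 (200 nM) with quinpirole (12 nM) followed for 30 min at RT, then HTRF detection reagents for 1 h.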

Experiment [18] deals with 5-hydroxytryptamine receptor 2A (Homo sapiens) (UniProt P28223). In words: 5-hydroxytryptamine receptor 2A (HTR2A) small molecule antagonists, cell-based qHTS assay (AID 1963586). Note: nearly all actives have a fitted effect of over 45% in size. In a few lines: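 CHO cells stably expressing human HTR2A were plated for 18 h at 37 C, then loaded with calcium dye for 1 h. Compounds were preincubated 5 min at room temperature before DOI (4 nM solution) was added. Kinetic fluorescence was read for 3 min.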
5-hydroxytryptamine receptor 2A (Homo sapiens), sequence (P28223 whole entry, looked up): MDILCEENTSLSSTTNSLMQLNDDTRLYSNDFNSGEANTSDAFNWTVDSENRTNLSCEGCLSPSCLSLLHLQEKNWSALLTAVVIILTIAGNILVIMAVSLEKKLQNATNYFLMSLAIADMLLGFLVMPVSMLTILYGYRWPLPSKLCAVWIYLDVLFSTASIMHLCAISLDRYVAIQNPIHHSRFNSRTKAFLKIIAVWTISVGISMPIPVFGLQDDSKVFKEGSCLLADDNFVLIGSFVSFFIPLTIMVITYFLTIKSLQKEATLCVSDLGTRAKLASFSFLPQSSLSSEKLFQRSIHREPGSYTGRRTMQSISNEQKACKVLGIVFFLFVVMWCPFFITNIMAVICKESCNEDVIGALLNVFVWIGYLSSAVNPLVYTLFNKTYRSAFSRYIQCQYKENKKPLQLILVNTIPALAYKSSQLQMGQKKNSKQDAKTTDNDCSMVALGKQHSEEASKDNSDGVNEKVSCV

The nature of experiment [19]: cAMP Responsive Elements (CRE) small molecule agonists, cell-based qHTS assay (AID 1963590). In a few lines: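 Test agents in DMSO were incubated 3 h at 37 C/5% CO2 with CRE-bla HEK 293T cells seeded 18 h earlier; LiveBLAzer B/G FRET substrate was added and read after 2 h at room temperature.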
Experiment [20] in a line: cAMP Responsive Elements (CRE) small molecule antagonists, cell-based qHTS assay (AID 1963591; active = well fitted inhibition curve with a large enough effect in the signal ratio in the repeat runs, not every such curve was filed as active; the % refers to the signal ratio). In a few lines: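 Reporter line CRE-bla HEK 293T in dialyzed-FBS DMEM; cells preincubated 18 h, treated 3 h with compound plus NKH477 (0.25 uM final); LiveBLAzer FRET, 2 h RT.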

Values without a mark were called inactive. Records with an inconclusive call do not appear. Active and inactive are the calls of the source. Unless noted, calls come from the whole dose curve.

Gonadotropin-releasing hormone receptor (Homo sapiens), sequence (P30968 whole entry, looked up): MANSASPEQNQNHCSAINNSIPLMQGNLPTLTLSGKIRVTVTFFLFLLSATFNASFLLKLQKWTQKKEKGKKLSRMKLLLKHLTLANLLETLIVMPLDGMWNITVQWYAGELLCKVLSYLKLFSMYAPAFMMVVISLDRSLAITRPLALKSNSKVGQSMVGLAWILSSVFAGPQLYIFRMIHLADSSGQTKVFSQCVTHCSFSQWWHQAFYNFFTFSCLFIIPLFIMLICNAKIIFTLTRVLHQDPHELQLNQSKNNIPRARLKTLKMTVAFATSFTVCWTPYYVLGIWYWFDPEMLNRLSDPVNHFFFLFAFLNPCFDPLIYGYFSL
Muscarinic acetylcholine receptor M1 (Homo sapiens), sequence (P11229 whole entry, looked up): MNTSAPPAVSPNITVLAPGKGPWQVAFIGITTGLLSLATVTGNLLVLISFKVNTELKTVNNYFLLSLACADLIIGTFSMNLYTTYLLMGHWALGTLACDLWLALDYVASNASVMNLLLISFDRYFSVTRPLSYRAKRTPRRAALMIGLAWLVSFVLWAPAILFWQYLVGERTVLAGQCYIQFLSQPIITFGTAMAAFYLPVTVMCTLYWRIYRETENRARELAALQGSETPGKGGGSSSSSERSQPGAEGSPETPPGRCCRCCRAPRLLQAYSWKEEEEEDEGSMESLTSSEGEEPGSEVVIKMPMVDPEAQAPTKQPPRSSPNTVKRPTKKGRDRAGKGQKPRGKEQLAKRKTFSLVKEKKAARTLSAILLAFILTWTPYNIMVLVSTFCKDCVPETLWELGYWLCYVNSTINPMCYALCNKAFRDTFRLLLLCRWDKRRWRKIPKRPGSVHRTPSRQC

For the compound `CC#C[C@]1(O)CC[C@H]2[C@@H]3C[C@H](C)C4=CC(=O)CC[C@]4(C)[C@H]3CC[C@@]21C`, the Potency result in experiment [1], in [2], in experiment [3], in experiment [4], in experiment [5] and in experiment [6] was “inactive” each time. For the same compound, the Potency result in experiment [7], in [8], in [9], in experiment [10], in experiment [11] and in experiment [12] was “inactive” each time. Moreover, the Potency result in [13], in experiment [14], in [15], in [16] and in experiment [17] was “inactive” each time.

With `O=c1[nH]oc2c1CCNC2`, the Potency result in [1], in experiment [2], in experiment [3], in experiment [4], in experiment [5] and in [6] was “inactive” each time. Besides, the Potency result in [7], in experiment [8], in [9], in [10], in [18] and in [12] was “inactive” each time. Further, the Potency entry in experiment [13], in experiment [14], in [19], in [20], in experiment [15] and in experiment [16] was “inactive” throughout. For the same compound, the Potency entry in experiment [17] is “inactive”.

On to `Nc1n[nH]c(N)n1`, for which the Potency result in experiment [1], in experiment [3], in experiment [4], in experiment [5], in experiment [6] and in experiment [7] was “inactive” in each case. The Potency entry in [8], in [9], in [18], in experiment [12], in experiment [13] and in [14] was “inactive” throughout. Besides, the Potency result in experiment [15] and in [16] was “inactive” each time. In addition, in experiment [2], the Potency was 27.8 µM (active).

Consider `CCN[C@@H](C)Cc1ccccc1`, for which the Potency entry in experiment [1], in experiment [2], in experiment [3], in experiment [4], in [5] and in experiment [6] was “inactive” each time. Also, the Potency result in experiment [7], in [8], in [9], in [11], in experiment [18] and in experiment [13] was “inactive” in each case. Moreover, the Potency result in [14], in [19], in [15] and in experiment [17] was “inactive” throughout.

Regarding `Cn1cc(C2=C(c3cn(C4CCN(Cc5ccccn5)CC4)c4ccccc34)C(=O)NC2=O)c2ccccc21`, the Potency in [1] is 4.22 µM (active). For the same compound, the Potency entry in experiment [2], in [3], in experiment [4], in experiment [5], in experiment [6] and in experiment [7] was “inactive” in each case. For the same compound, the Potency entry in [8], in [9], in experiment [18], in [13], in experiment [14] and in experiment [16] was “inactive” throughout. Also, the Potency result in [17] is “inactive”.

Turning to `O=C1C(Cl)C(CCl)CN1c1cccc(C(F)(F)F)c1` (stereo unspecified), the Potency entry in experiment [1], in [2], in experiment [3], in [4], in [5] and in experiment [6] was “inactive” throughout. Moreover, the Potency result in experiment [7], in [8], in experiment [9], in experiment [11], in [18] and in experiment [12] was “inactive” throughout. Also, the Potency entry in experiment [13], in experiment [14], in [15], in experiment [16] and in experiment [17] was “inactive” throughout.

With `Oc1ccc(I)cc1`, the Potency entry in [1], in [2], in experiment [3], in experiment [4], in experiment [5] and in experiment [6] was “inactive” throughout. Also, the Potency entry in experiment [7], in experiment [8], in [9], in [11], in experiment [18] and in experiment [12] was “inactive” in each case. In addition, the Potency result in experiment [14], in experiment [19], in experiment [20], in experiment [15], in [16] and in [17] was “inactive” throughout.

The values above are taken from PubChem BioAssay (Tox21).
